In all, about 310,000 compounds went through this assay and about 14,000 (4.5%) showed an effect of 50% or more. The effect is printed as a negative number. Many of the other results were omitted from the sample, so strong results are more common in it than they were.
What follows are compounds tested against human ether-à-go-go-related gene (hERG) potassium channel (human, UniProt Q12809) (assay: primary screen, population patch clamp on CHO cells stably expressing hERG; higher = less effect of the substance).
human ether-à-go-go-related gene (hERG) potassium channel, sequence (Q12809 whole entry, looked up): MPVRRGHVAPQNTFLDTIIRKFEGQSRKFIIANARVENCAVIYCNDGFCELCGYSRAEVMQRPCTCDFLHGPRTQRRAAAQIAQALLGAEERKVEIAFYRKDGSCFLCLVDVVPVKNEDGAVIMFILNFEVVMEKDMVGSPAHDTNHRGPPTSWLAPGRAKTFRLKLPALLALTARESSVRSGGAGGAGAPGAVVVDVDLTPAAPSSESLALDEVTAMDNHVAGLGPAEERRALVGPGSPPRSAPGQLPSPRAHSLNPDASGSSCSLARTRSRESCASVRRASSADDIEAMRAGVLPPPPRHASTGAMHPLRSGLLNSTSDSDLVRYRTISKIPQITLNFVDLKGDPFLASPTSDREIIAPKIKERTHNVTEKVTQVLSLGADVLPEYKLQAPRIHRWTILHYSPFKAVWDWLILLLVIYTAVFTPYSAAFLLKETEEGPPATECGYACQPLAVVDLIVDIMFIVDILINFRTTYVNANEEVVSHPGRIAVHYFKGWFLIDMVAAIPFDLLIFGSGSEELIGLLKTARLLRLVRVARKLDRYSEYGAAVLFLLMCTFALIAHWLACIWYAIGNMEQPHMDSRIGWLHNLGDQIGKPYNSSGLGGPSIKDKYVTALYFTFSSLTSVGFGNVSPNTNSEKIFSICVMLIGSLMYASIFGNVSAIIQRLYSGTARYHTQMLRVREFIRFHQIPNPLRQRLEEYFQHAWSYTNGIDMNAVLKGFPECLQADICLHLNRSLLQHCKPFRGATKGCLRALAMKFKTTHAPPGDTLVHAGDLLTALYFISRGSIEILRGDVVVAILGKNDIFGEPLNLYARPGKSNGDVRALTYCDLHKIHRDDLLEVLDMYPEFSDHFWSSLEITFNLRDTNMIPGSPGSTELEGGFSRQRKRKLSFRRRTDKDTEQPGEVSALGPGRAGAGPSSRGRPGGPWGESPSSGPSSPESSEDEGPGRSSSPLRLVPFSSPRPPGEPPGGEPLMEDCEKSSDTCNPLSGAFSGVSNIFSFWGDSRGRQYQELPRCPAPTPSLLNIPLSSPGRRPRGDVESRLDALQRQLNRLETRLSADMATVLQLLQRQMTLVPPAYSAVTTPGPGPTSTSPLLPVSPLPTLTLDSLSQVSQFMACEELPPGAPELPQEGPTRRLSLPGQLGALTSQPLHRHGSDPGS
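Note: peak tail current of the secondary pulse compared with the same well before compound.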

Q: How did the “hERG current change (%, negative = inhibition) at 10uM” value turn out when `COc1ccc(C(=O)N=C2SC3CS(=O)(=O)CC3N2c2ccccc2)cc1OC` (stereo not drawn) was run?
A: Its value is 11%.

Q: How did the “hERG current change (%, negative = inhibition) at 10uM” value turn out when `CC(C(=O)NCc1cccnc1)N1C(=O)c2ccccc2C1=O` (stereo not drawn) was run?
A: The value was 17.4%.

Q: `COc1ccc(C2c3[nH]c4ccccc4c3C[C@H]3C(=O)N(c4ccccc4C(=O)N4CCC[C@H]4C(=O)O)C(=O)N23)cc1` (stereo partly drawn) was tested. Which “hERG current change (%, negative = inhibition) at 10uM” value did it give?
A: The value was 3.11%.

Q: With `Cc1ccc(-c2nn3c(C)nnc3c3ccccc23)cc1S(=O)(=O)N1CCN(CCO)CC1` as the compound, how does the “hERG current change (%, negative = inhibition) at 10uM” value read?
A: Its value is -74.5%.

Q: Which “hERG current change (%, negative = inhibition) at 10uM” value does the source give for `Cc1ccc(S(=O)(=O)NNC(=O)C2COc3ccccc3O2)cc1` (stereo not drawn) here?
A: Its value is 5.24%.

Q: `CC1CC(C)CN(C(=O)COC(=O)c2cc([N+](=O)[O-])ccc2N2CCOCC2)C1` (stereo not drawn) was tested. Which “hERG current change (%, negative = inhibition) at 10uM” value did it give?
A: The value was -54.7%.

Q: `Cc1ccc(NC(=O)COc2ccc(S(=O)(=O)N3CCOCC3)cc2)cc1` was tested. Which “hERG current change (%, negative = inhibition) at 10uM” value did it give?
A: Its value is 7.98%.

Q: Which “hERG current change (%, negative = inhibition) at 10uM” value does the source give for `O=CN1CCCN(Cc2nc(-c3cccc(Cl)c3)no2)CC1` here?
A: The value was -13.3%.

Q: Which “hERG current change (%, negative = inhibition) at 10uM” value does the source give for `Cc1ccc(NC(=O)CN(C)S(=O)(=O)c2cccc3cccnc23)c(C)c1` here?
A: The value was 4.3%.

Q: How did the “hERG current change (%, negative = inhibition) at 10uM” value turn out when `Cc1cc(C(=O)C(C)Sc2cccc[n+]2[O-])c(C)n1-c1ccc(Cl)cc1` (stereo not drawn) was run?
A: Its value is -12.8%.

Q: `COC(=O)c1ccc(C(=O)OC)c(NC(=O)C2CC2)c1` was tested. Which “hERG current change (%, negative = inhibition) at 10uM” value did it give?
A: The value was -68.9%.

Q: Which “hERG current change (%, negative = inhibition) at 10uM” value does the source give for `O=C(CCc1nnc2n(Cc3ccc(F)cc3)c(=O)c3ccccc3n12)N1CCN(c2ccccn2)CC1` here?
A: Its value is -79.2%.

Q: Which “hERG current change (%, negative = inhibition) at 10uM” value does the source give for `CN(CCNC(=O)C1CCN(S(=O)(=O)c2cnc[nH]2)CC1)Cc1ccccc1` here?
A: Its value is 12.6%.

Q: With `O=C(/C=C/c1cccc([N+](=O)[O-])c1)N1CCN(c2ccc(F)cc2)CC1` as the compound, how does the “hERG current change (%, negative = inhibition) at 10uM” value read?
A: Its value is -56.7%.

Q: With `c1ccc(C(c2ccccc2)c2noc(CN3CCN(C4CCCC4)CC3)n2)cc1` as the compound, how does the “hERG current change (%, negative = inhibition) at 10uM” value read?
A: The value was -70.1%.

Q: With `CCC12OC(=N)C(C#N)(C1C)C(C#N)(C#N)C(c1ccccc1)O2` (stereo not drawn) as the compound, how does the “hERG current change (%, negative = inhibition) at 10uM” value read?
A: Its value is 2.68%.

Q: How did the “hERG current change (%, negative = inhibition) at 10uM” value turn out when `CC1(C)O[C@@H]2C[C@H]3[C@@H]4CCC5=CC(=O)C=C[C@]5(C)[C@@]4(F)[C@@H](O)C[C@]3(C)[C@]2(C(=O)CO)O1` was run?
A: The value was 13.7%.

Q: For `CC(=O)OCCNC(=O)c1cc2ccccc2oc1=O`, which “hERG current change (%, negative = inhibition) at 10uM” value is on record?
A: Its value is 9.06%.

Q: Which “hERG current change (%, negative = inhibition) at 10uM” value does the source give for `O=C(O)CN=C1CC(c2ccccc2)CC(=O)/C1=C(/O)CCCN1C(=O)c2ccccc2C1=O` (stereo not drawn) here?
A: The value was 1.09%.

Q: `CCCCN(C)CCCNC(=O)C1CCC(CNS(=O)(=O)c2c(C)cc(C)cc2C)CC1` (stereo not drawn) was tested. Which “hERG current change (%, negative = inhibition) at 10uM” value did it give?
A: Its value is -77.3%.

Q: `COc1cc(OC)cc(C(=O)NNC(=O)Cc2ccc(OC)c(S(=O)(=O)N3CCOCC3)c2)c1` was tested. Which “hERG current change (%, negative = inhibition) at 10uM” value did it give?
A: Its value is -1.89%.

Q: With `Cc1ccc(S(=O)(=O)CC(=O)Nc2nc(-c3ccccc3)cs2)cc1` as the compound, how does the “hERG current change (%, negative = inhibition) at 10uM” value read?
A: Its value is -38%.

Q: How did the “hERG current change (%, negative = inhibition) at 10uM” value turn out when `CC1(C)Cc2nc3oc4c(=O)n(CC(=O)Nc5ccccc5)cnc4c3cc2CO1` was run?
A: Its value is 5.24%.

Q: How did the “hERG current change (%, negative = inhibition) at 10uM” value turn out when `CCC(=O)OC1(C)C(=O)C=C2C=C(C3CC3)OC=C2C1=O` (stereo not drawn) was run?
A: The value was 12.5%.

Q: `O=C(Nc1ccc2nc(-c3ccccn3)c(-c3ccccn3)nc2c1)N1CCOCC1` was tested. Which “hERG current change (%, negative = inhibition) at 10uM” value did it give?
A: Its value is 5.82%.

Q: For `Cc1noc(N)c1C1(O)C(=O)Nc2c(Cl)cc(Cl)cc21` (stereo not drawn), which “hERG current change (%, negative = inhibition) at 10uM” value is on record?
A: The value was 0.32%.

Q: `CC(C)CN(CC(C)C)CC(O)COc1ccc([N+](=O)[O-])cc1.Cl` (stereo not drawn) was tested. Which “hERG current change (%, negative = inhibition) at 10uM” value did it give?
A: Its value is -66.8%.

Q: How did the “hERG current change (%, negative = inhibition) at 10uM” value turn out when `COc1ccc(CN2C(=O)[C@H]3Cc4c([nH]c5ccccc45)C(C)(C)N3C2=O)cc1` was run?
A: Its value is 7%.

Q: For `O=C(NC1CCCCC1)C(c1ccncc1)N(Cc1ccccc1)C(=O)c1ccc(-c2ccccc2)[nH]1` (stereo not drawn), which “hERG current change (%, negative = inhibition) at 10uM” value is on record?
A: Its value is 4.6%.

Q: Which “hERG current change (%, negative = inhibition) at 10uM” value does the source give for `Cc1cc(C)cc(NC(=S)N(CCN(C)C)Cc2cccs2)c1` here?
A: The value was -25.1%.

Q: How did the “hERG current change (%, negative = inhibition) at 10uM” value turn out when `Cc1ccc(-c2csc3nc4c5ccccc5c(NCCCN(C)C)nn4c(=O)c23)cc1` was run?
A: The value was -78%.

Q: With `CCOC(=O)N1CCC(N2CCCC(C(=O)c3ccc4cc(OC)ccc4c3)C2)CC1` (stereo not drawn) as the compound, how does the “hERG current change (%, negative = inhibition) at 10uM” value read?
A: Its value is -74.3%.

Q: How did the “hERG current change (%, negative = inhibition) at 10uM” value turn out when `CC(C)OC(=O)c1cc(NC(=O)C2C3C=CC(O3)C2C(=O)O)cc(C(=O)OC(C)C)c1` (stereo not drawn) was run?
A: The value was -1.28%.

Q: With `CC(=O)NCCn1c(SCC(=O)Nc2ccc(C)cc2)nc2ccccc2c1=O` as the compound, how does the “hERG current change (%, negative = inhibition) at 10uM” value read?
A: Its value is 5.81%.

Q: `CC(C)N(Cc1nc(-c2ccc(Cl)cc2)no1)C(=O)CCC1CCCC1` was tested. Which “hERG current change (%, negative = inhibition) at 10uM” value did it give?
A: The value was -7.81%.

Q: Which “hERG current change (%, negative = inhibition) at 10uM” value does the source give for `O=C(O)C1CC=CCC1C(=O)Nc1cccc(C(=O)N2CCCCC2)c1` (stereo not drawn) here?
A: The value was -5.25%.

Q: How did the “hERG current change (%, negative = inhibition) at 10uM” value turn out when `COc1ccc(NC(=O)NCCN2CCN(c3cccc(Cl)c3)CC2)cc1` was run?
A: Its value is -31.6%.

Q: How did the “hERG current change (%, negative = inhibition) at 10uM” value turn out when `COC(=O)c1cc2ccsc2n1Cc1nc(-c2ccc(Cl)cc2)oc1C` was run?
A: Its value is 7.33%.

Q: `CCCN1CCC(=O)N([C@H](CSc2ccc(C)cc2)c2ccccc2)CC1` was tested. Which “hERG current change (%, negative = inhibition) at 10uM” value did it give?
A: The value was -76%.

Q: Which “hERG current change (%, negative = inhibition) at 10uM” value does the source give for `Cc1ccc(CCNC(=O)CNS(=O)(=O)c2ccc3nc(C)sc3c2)cc1` here?
A: Its value is 2.53%.

Q: For `Fc1ccc(OCc2nc(-c3cccs3)no2)cc1`, which “hERG current change (%, negative = inhibition) at 10uM” value is on record?
A: Its value is -9.58%.

Q: `CCCC(=O)NC(=S)Nc1cccc(Cl)c1N1CCCCC1` was tested. Which “hERG current change (%, negative = inhibition) at 10uM” value did it give?
A: Its value is 14.1%.

Q: `COc1ccc(CNC(=O)CCc2nc3cc(S(=O)(=O)N(C)C)ccc3n2C)cc1OC` was tested. Which “hERG current change (%, negative = inhibition) at 10uM” value did it give?
A: Its value is 14.3%.

Q: How did the “hERG current change (%, negative = inhibition) at 10uM” value turn out when `Cn1cccc1CC(=O)NNC(=S)NC(=O)c1ccccc1Br` was run?
A: Its value is 13.1%.

Q: For `COc1ccc(Cl)cc1S(=O)(=O)N1CCC(C(=O)NC2CCCC2)CC1`, which “hERG current change (%, negative = inhibition) at 10uM” value is on record?
A: The value was -21.2%.

Q: Which “hERG current change (%, negative = inhibition) at 10uM” value does the source give for `CC(Nc1ccc(Cl)cc1)C(=O)NN` (stereo not drawn) here?
A: The value was -5.86%.

Q: For `CCOc1cccc2sc(N(CCN(C)C)C(=O)CCS(=O)(=O)c3ccccc3)nc12.Cl`, which “hERG current change (%, negative = inhibition) at 10uM” value is on record?
A: Its value is -23.5%.

Q: With `Br.CCCCCCCCOC(=O)c1c(CSC(=N)N)n(C)c2cc(Br)c(OC(C)=O)cc12` as the compound, how does the “hERG current change (%, negative = inhibition) at 10uM” value read?
A: Its value is -22.8%.

Q: With `CCOC(CC(=O)NNC(=O)c1c(-c2ccccc2Cl)noc1C)OCC` as the compound, how does the “hERG current change (%, negative = inhibition) at 10uM” value read?
A: Its value is 17.7%.

Q: How did the “hERG current change (%, negative = inhibition) at 10uM” value turn out when `O=C(NC(Cc1c[nH]c2ccccc12)C(=O)OCC(=O)c1cccc2ccccc12)c1cccs1` (stereo not drawn) was run?
A: The value was 0.359%.

Q: `CCN(Cc1ccccc1)S(=O)(=O)c1ccc(C(=O)N(CCCN(C)C)c2nc3cc(OC)ccc3s2)cc1.Cl` was tested. Which “hERG current change (%, negative = inhibition) at 10uM” value did it give?
A: The value was -58.3%.

Q: With `COc1cc(OC)cc(C(=O)Nc2cccc(NC(C)=O)c2)c1` as the compound, how does the “hERG current change (%, negative = inhibition) at 10uM” value read?
A: The value was -1.56%.

Q: How did the “hERG current change (%, negative = inhibition) at 10uM” value turn out when `NC(=O)C1CCN(c2ccc(C(F)(F)F)cc2[N+](=O)[O-])CC1` was run?
A: The value was -20.1%.

Q: How did the “hERG current change (%, negative = inhibition) at 10uM” value turn out when `CC(C)C(NC(=O)OCc1ccccc1)C(=O)OCC(=O)N1C(C)CCCC1C` (stereo not drawn) was run?
A: Its value is 4.95%.

Q: Which “hERG current change (%, negative = inhibition) at 10uM” value does the source give for `COCCN1Cc2cccc(C(=O)Nc3ccc(S(=O)(=O)N4CCOCC4)cc3)c2C1=O` here?
A: Its value is 27.3%.

Q: With `Cc1nc2cc(NC(=O)N3CCCC3)ccc2n1C` as the compound, how does the “hERG current change (%, negative = inhibition) at 10uM” value read?
A: The value was -1.21%.

Q: `CCc1ccc(NC(=S)N2CCNC(=O)C2CC(=O)OC)cc1` (stereo not drawn) was tested. Which “hERG current change (%, negative = inhibition) at 10uM” value did it give?
A: The value was 7.17%.

Source: paper PMC4336329 (PLoS ONE, 2015)
